Results taken from PubChem BioAssay.
Active and inactive are the calls of the source.

Columns and labels:
[1] = binders of probe aFSTL3 on microarray, primary screen, stem cell growth factor project, biochemical, small-molecule microarray, fluorescence 635/667 (AID 1064); conditions: higher = more signal;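 note: measures binding of the biotinylated anti-FSTL3 antibody to printed compounds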
[2] = binders from COS7 lysate, DM2A8 probe, primary screen, torsin A project, cell lysate, small-molecule microarray, fluorescence 635/667 (AID 1065); conditions: higher = more signal, COS7 lysate expressing mutant human TOR1A
[3] = binders of probe aFGF2 on microarray, primary screen, stem cell growth factor project, biochemical, small-molecule microarray, fluorescence 635/667 (AID 1067); conditions: higher = more signal;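 note: measures binding of biotinylated aFGF2 protein to printed compounds on slides; z-score merges feature fluorescence and signal-to-noise across triplicate slides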
[4] = binders of probe aFGF10 on microarray, primary screen, stem cell growth factor project, biochemical, small-molecule microarray, fluorescence 635/667 (AID 1071); conditions: higher = more signal;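 note: score merges 667 nm spot intensity and signal to noise from triplicate slides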
[5] = molecular target: Neurogenic locus notch homolog protein 2 (Homo sapiens) (UniProt Q04721); assay: Notch2 binders on small-molecule microarrays, primary screen, biochemical, small-molecule microarray, 635 nm fluorescence, stem cell growth factors (AID 1073); conditions: Notch2 binding, higher = more signal
[6] = molecular target: Pro-neuregulin-1, membrane-bound isoform (Homo sapiens) (UniProt Q02297); assay: NRG1 binders on small-molecule microarrays, primary screen, psychiatric disease protein project, biochemical, small-molecule microarray, fluorescence 635/667 (AID 1075); conditions: NRG1 binding, 635 nm fluorescence, higher = more signal;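 note: score combines 667 nm spot fluorescence with signal to noise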
[7] = test system: Neuregulin-1 EGF-like domain; assay: binders of neuregulin-1 EGF-like domain, primary screen, biochemical, small-molecule microarray, 635 nm fluorescence (AID 1081); conditions: small-molecule microarray binding, higher = more signal;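 note: binding of the protein to compounds printed on small-molecule microarray slides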
[8] = FRG1 promoter luciferase signal modulators, primary screen, FRG1 inhibition for FSHD, cell-based, C2C12 myotubes, firefly/Renilla luciferase, luminescence (AID 1084); conditions: higher = more signal, called active from +8 up or from −8 down
[9] = binders of probe aFST on microarray, primary screen, stem cell growth factor project, biochemical, small-molecule microarray, fluorescence 635/667 (AID 1086); conditions: higher = more signal;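 note: score merges 667 nm fluorescence with signal-to-noise of each printed compound spot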
[10] = binders of probe aHhip on microarray, primary screen, stem cell growth factor project, biochemical, small-molecule microarray, fluorescence 635/667 (AID 1087); conditions: higher = more signal;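 note: score merges spot fluorescence at 667nm with spot signal to noise ratio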
[11] = test system: PRMT1 (protein arginine N-methyltransferase 1); assay: PRMT1 binders on small-molecule microarrays, primary screen, biochemical, small-molecule microarray, 635 nm fluorescence (AID 1088); conditions: small-molecule microarray binding, higher = more signal;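 note: binding of Prmt1 protein to compounds spotted on small-molecule microarray slides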
[12] = yeast growth modulation, basal conditions, primary screen, YJM789 clinical isolate, OD600, 24 h (AID 1089);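 note: growth of clinical yeast isolate S. cerevisiae YJM 789 seeded 1000 cells per well; test concentration not given here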; conditions: S. cerevisiae YJM789 growth, higher = more signal, called active from +8 up or from −8 down
[13] = fission yeast growth modulation, primary screen, strain 972, OD600, 24 h, no modulator (AID 1090);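 note: basal condition with compound alone and no growth modifier present; test concentration not given here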; conditions: S. pombe 972 growth, higher = more signal, called active from +8 up or from −8 down
[14] = S. cerevisiae growth modulation with rapamycin, primary screen, strain BY4716, OD600, 96 h (AID 1091); conditions: higher = more signal, called active from +8 up or from −8 down; note: test concentration not given here
[15] = molecular target: Torsin-1A-interacting protein 2 (Homo sapiens) (UniProt Q8NFQ8); assay: LULL1 binders on small-molecule microarray, primary screen, cell lysate, human LULL1 lysate, 635/667 nm fluorescence (AID 1092); conditions: hLULL1 lysate binding, 635 nm fluorescence, higher = more signal;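 note: probe is lysate of COS7 cells overexpressing human LULL1; score merges per-feature 667 nm fluorescence with signal-to-noise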
[16] = E. coli growth modulation, two-sided OD650, primary screen, E. coli filamentation project, strain DRC41, 24 h (AID 1093); conditions: OD650, 24 h, higher = more signal, called active from +8 up or from −8 down;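 note: MC1000 strain lacking acrAB efflux and sulA so SOS filamentation is blocked; test concentration not given here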
[17] = small-molecule microarray binders of probe aLefty2, primary screen, biochemical, biotinylated probe, 635/667 nm fluorescence (AID 1094); conditions: higher = more signal;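 note: score merges spot fluorescence near 667 nm with spot signal-to-noise ratio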
[18] = test system: Noggin (protein binding on small-molecule microarray); assay: Noggin binders on small-molecule microarray, primary screen, biochemical, 635/667 nm fluorescence (AID 1095); conditions: 635 nm fluorescence, higher = more signal;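 note: score merges 667 nm feature fluorescence with signal to noise over triplicate slides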
[19] = molecular target: Neurogenic locus notch homolog protein 3 (Homo sapiens) (UniProt Q9UM47); assay: NOTCH3 binders on small-molecule microarray, primary screen, biochemical, 635/667 nm fluorescence (AID 1096); conditions: NOTCH3 binding, 635 nm fluorescence, higher = more signal
[20] = small-molecule microarray binders of probe aEGFR, primary screen, biochemical, biotinylated probe, 635/667 nm fluorescence (AID 1097); conditions: higher = more signal;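 note: probe is a biotinylated anti-EGFR antibody binding compounds printed on slides; score combines fluorescence near 667 nm and signal to noise of each spot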

Torsin-1A-interacting protein 2 (Homo sapiens), sequence (Q8NFQ8 whole entry, looked up): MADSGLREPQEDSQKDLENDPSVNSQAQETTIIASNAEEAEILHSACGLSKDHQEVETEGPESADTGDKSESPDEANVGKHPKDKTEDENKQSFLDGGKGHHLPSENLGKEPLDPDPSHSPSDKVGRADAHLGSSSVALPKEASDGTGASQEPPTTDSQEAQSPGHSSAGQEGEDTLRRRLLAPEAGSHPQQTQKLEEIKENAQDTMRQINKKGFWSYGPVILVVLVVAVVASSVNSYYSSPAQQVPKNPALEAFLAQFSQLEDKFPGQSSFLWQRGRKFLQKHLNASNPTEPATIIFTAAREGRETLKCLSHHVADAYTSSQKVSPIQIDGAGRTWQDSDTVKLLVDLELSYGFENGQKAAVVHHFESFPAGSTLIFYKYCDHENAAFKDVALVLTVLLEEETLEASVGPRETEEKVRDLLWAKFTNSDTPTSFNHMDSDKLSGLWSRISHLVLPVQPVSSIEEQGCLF
Pro-neuregulin-1, membrane-bound isoform (Homo sapiens), sequence (Q02297 whole entry, looked up, the tested form may be a part, canonical isoform): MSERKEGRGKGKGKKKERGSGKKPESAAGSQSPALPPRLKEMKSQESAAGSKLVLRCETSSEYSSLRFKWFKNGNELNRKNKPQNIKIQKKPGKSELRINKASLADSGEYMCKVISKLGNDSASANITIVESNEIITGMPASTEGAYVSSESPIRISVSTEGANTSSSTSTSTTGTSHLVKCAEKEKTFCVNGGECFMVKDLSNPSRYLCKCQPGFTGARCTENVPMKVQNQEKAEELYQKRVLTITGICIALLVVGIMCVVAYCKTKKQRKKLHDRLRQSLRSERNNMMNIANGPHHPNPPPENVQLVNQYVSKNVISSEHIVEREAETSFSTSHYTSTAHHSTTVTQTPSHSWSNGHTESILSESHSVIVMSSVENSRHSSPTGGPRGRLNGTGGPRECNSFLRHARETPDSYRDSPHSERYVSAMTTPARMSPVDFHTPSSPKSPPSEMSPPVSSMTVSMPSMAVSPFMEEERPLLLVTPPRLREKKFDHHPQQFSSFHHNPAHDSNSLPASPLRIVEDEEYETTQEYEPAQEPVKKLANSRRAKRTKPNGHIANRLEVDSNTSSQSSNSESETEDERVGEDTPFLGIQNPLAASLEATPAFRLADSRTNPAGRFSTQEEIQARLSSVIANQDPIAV
Neurogenic locus notch homolog protein 3 (Homo sapiens), sequence (Q9UM47 whole entry, looked up): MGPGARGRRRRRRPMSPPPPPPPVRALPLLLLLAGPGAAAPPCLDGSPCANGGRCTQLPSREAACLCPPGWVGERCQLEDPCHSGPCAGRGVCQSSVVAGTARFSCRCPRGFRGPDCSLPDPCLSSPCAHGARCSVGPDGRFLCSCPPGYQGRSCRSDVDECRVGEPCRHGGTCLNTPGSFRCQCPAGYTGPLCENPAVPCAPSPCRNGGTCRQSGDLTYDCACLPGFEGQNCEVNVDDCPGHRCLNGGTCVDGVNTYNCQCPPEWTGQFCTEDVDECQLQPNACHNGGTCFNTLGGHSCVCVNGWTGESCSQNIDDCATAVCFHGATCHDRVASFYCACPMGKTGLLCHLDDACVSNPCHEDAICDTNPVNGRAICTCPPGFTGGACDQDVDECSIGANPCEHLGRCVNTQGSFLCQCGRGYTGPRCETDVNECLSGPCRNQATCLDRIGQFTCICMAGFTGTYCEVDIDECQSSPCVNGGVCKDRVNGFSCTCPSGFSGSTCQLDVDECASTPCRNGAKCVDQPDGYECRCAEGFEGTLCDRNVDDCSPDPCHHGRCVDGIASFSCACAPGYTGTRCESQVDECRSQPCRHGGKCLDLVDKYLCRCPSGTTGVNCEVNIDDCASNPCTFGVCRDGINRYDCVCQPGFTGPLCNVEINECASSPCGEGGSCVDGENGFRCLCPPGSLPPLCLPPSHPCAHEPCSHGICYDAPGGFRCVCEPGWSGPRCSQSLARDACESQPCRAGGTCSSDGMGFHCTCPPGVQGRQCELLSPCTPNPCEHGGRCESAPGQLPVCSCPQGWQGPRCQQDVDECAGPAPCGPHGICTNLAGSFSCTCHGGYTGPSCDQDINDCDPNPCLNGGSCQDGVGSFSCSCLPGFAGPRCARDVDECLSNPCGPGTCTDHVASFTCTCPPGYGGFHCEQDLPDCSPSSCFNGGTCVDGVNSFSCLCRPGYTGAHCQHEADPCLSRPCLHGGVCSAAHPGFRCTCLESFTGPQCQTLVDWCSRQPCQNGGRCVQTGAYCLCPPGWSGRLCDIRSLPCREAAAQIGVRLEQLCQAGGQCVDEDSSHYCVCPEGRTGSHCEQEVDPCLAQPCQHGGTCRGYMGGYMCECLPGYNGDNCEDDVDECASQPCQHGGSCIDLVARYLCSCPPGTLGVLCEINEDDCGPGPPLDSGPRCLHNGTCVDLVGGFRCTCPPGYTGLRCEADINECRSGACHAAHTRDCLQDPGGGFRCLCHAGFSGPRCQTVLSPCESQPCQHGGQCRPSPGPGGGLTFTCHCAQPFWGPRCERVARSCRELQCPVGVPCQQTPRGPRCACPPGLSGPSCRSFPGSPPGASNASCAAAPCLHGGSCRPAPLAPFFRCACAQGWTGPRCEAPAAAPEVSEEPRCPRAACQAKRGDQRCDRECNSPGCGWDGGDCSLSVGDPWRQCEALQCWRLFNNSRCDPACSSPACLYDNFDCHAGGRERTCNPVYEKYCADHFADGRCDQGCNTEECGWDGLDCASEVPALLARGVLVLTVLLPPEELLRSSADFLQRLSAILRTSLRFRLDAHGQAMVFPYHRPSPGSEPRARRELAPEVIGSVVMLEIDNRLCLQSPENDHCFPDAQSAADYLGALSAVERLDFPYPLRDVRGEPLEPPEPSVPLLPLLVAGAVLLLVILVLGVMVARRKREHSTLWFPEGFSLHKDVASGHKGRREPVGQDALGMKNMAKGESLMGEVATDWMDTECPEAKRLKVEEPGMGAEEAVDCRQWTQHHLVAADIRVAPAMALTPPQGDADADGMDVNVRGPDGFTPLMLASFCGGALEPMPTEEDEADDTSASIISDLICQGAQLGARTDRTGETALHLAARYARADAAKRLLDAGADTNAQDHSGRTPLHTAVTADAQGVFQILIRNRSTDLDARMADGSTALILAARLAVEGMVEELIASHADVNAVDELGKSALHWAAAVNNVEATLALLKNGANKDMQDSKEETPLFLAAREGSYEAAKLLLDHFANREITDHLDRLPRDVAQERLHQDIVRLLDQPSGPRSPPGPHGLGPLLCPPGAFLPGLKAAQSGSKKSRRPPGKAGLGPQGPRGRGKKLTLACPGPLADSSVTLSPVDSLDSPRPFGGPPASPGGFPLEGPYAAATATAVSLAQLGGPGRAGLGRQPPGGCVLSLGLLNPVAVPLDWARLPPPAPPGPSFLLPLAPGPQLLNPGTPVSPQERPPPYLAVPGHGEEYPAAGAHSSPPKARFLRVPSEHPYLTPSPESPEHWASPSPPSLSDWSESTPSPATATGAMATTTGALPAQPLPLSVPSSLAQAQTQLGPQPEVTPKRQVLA

Row | Structure (SMILES) | composite z-score [1] | composite z-score [2] | composite z-score [3] | composite z-score [4] | composite z-score [5] | composite z-score [6] | composite z-score [7] | z-score [8] | composite z-score [9] | composite z-score [10] | composite z-score [11] | z-score [12] | z-score [13] | z-score [14] | composite z-score [15] | z-score [16] | composite z-score [17] | composite z-score [18] | composite z-score [19] | composite z-score [20]
1 | O=C1OCCC/C=C\[C@H]2OC34C=CCN(CCN5CCOCC5)C(=O)[C@H]3N(CCCCCCO)C(=O)[C@@H]4C12 (stereo not given in full) | 0.0814 | 2.31 | -0.171 | -0.291 | -0.0784 | 1.91 | 1.17 | -1.05 (inactive) | -0.151 | -0.0994 | 0.733 | -1.84 (inactive) | -1.29 (inactive) | -0.529 (inactive) | 2.39 | 1.33 (inactive) | -0.166 | -0.0171 | 0.18 | -0.0953
2 | O=C1O[C@@H](c2ccccc2)[C@@H](c2ccccc2)N2[C@@H](c3ccc(O)cc3)[C@]3(C(=O)Nc4ccc(C#CC5(O)CCCCCC5)cc43)[C@@H](C(=O)NC[C@H](O)c3ccccc3)[C@H]12 | 0.107 | -0.363 | -0.0255 | 0.753 | -0.226 | 1.02 | 0.538 | 0.106 (inactive) | -0.405 | -0.236 | 1.26 | 0.21 (inactive) | -0.0625 (inactive) | 1.24 (inactive) | 2.05 | -0.255 (inactive) | -0.242 | -0.0578 | -0.0872 | -0.162
3 | C=CCC(OC(C)=O)[C@@H]1[C@@H](N(Cc2cc3ccccc3o2)C(=O)Cc2ccc(F)cc2)c2cc(OCCCO)ccc2N1C(=O)c1ccc2ccccc2c1 (stereo not given in full) | -0.0245 | -0.186 | -0.116 | -0.121 | -0.367 | -0.32 | -0.432 | -1.92 (inactive) | 0.45 | -0.0994 | -0.381 | -0.313 (inactive) | 0.716 (inactive) | -0.538 (inactive) | -0.383 | -1.07 (inactive) | -0.0708 | 0.437 | -0.44 | -0.112
4 | CN(C)CCCNC(=O)[C@@]1(C)c2ccccc2C(=O)N(Cc2ccccc2)[C@H]1c1ccc(CO)cc1 | 1.2 | -0.333 | -0.116 | -0.305 | -0.675 | 1.62 | 0.562 | -0.839 (inactive) | -0.0584 | -0.0074 | 0.988 | -0.466 (inactive) | -0.505 (inactive) | -0.577 (inactive) | 2.82 | 1.16 (inactive) | 0.151 | 0.0474 | -0.652 | -0.0639
5 | [N-]=[N+]=NCc1ccccc1C[C@@]1(C(=O)N2CCCCC2)N=C(c2ccc(OCCCO)cc2)O[C@@H]1c1ccccc1 | 0.0156 | 0.317 | -0.0958 | 0.108 | 1.09 | 1.15 | 0.825 | -3.91 (inactive) | 0.301 | -0.0457 | 0.424 | 0.591 (inactive) | 1.08 (inactive) | 32.6 (active) | 2.2 | 0.685 (inactive) | -0.0261 | -0.578 | -0.426 | 0.159
6 | COc1ccc([Si](C)(C)[C@@H]2[C@@H](CC(=O)N3Cc4ccccc4C[C@H]3CO)O[C@]3(C(=O)N(Cc4cccc(N5C(=O)c6cccc7cccc5c67)c4)c4ccccc43)[C@H]2C)cc1 | -0.345 | 0.822 | -0.0111 | 0.659 | 0.973 | 0.828 | 1.04 | -1.51 (inactive) | 0.593 | 0.0505 | 1.56 | -0.258 (inactive) | 0.93 (inactive) | 2.43 (inactive) | 1.6 | -0.342 (inactive) | -0.0144 | 1.08 | 1.09 | 0.0276
7 | COC(=O)[C@@]1(Cc2ccc(OC)cc2)[C@@H]2C(=CC(=O)[C@H]2CC(=O)C(=O)N(C)C)CN1C(=O)c1ccccc1 | 0.928 | -0.262 | 0.0921 | 0.582 | 1.77 | 1.39 | 1.18 | 1.46 (inactive) | 1.97 | 0.177 | 0.464 | 0.244 (inactive) | 0.693 (inactive) | 2.88 (inactive) | 3.54 | -1.08 (inactive) | 0.413 | -0.343 | 1.03 | 0.0364
8 | COc1ccccc1CN1C(=O)c2ccccc2[C@@]2(Cc3ccccc3N(CC(F)(F)F)C2=O)[C@@H]1c1ccc(CO)cc1 | -0.951 | 0.252 | -0.226 | -0.244 | 0.166 | -0.226 | 0.778 | -3.55 (inactive) | -0.29 | -0.403 | 0.955 | 0.17 (inactive) | 0.181 (inactive) | -1.7 (inactive) | 0.104 | 1.07 (inactive) | -0.332 | 1.18 | 0.538 | -0.322
9 | C=CCC(OC(C)=O)[C@@H]1[C@@H](N(Cc2ccc(-c3cccc(C(F)(F)F)c3)o2)C(=O)c2ccc(-c3ccccc3)cc2)c2cc(OCCCO)ccc2N1C(=O)c1ccc2ccccc2n1 (stereo not given in full) | -0.0375 | -0.246 | -0.0266 | 0.306 | 0.0588 | 0.0617 | -0.385 | -0.379 (inactive) | 0.77 | -0.0237 | -1.08 | 0.672 (inactive) | 0.789 (inactive) | 0.847 (inactive) | -0.244 | -0.656 (inactive) | -0.0063 | -0.0955 | 0.0478 | -0.0656
10 | COc1ccc([Si](C)(C)[C@@H]2[C@@H](CC(=O)N(CCO)Cc3ccccc3)O[C@]3(C(=O)N(Cc4cccc(N5CCOC5=O)c4)c4ccccc43)[C@H]2C)cc1 | -0.0388 | 1.02 | -0.117 | 0.476 | 0.0505 | 1.1 | 1.12 | -0.819 (inactive) | -0.0988 | -0.248 | 1.55 | -0.757 (inactive) | -0.21 (inactive) | 2.11 (inactive) | 1.96 | 1.37 (inactive) | -0.349 | 0.726 | 0.733 | -0.129
